# About 83,000 compounds went through this panel and 20% of them were active in at least one assay; those are over-represented in the sample as a whole.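 48-hour exposure, single concentration, 96-well plates; percent growth endpoint where 0 means no net growth. Active: below 10.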 A number with no mark means an inactive call. Calls of active or inactive are those of the source.
# Tested on: HL-60(TB) leukemia
# Assay: NCI-60 one-dose screen, 48 h (100 = growth as untreated, 0 = no growth, -100 = all killed)
# Details: 10 µM unless noted
row,SMILES,growth
1,C[C@]12CC[C@H]3[C@@H](CCC4=CC(=O)CC[C@@]43C)[C@@H]1CC[C@@H]2c1csc(N)n1,0.82% (active)
2,O=C(Nc1cccc(-n2cc(-c3ccncc3)c(-c3ccc(Cl)c(O)c3)n2)c1)Nc1cc(C(F)(F)F)cc(C(F)(F)F)c1,-18.3% (active)
3,COc1cc(Oc2cc(-c3cccnc3)ccc2NC(=O)Nc2ccc(F)cc2F)cc(OC)c1OC,91.3%
4,CCOC(=O)N1C/C(=C/c2ccc(F)cc2)C(=O)/C(=C/c2ccc(F)cc2)C1,4.58% (active)
5,CC(C)=CCC[C@](C)(O)[C@H]1CC[C@]2(C)[C@@H]1CC[C@@H]1[C@@]3(C)C/C(=C/c4ccc(Br)cc4)C(=O)C(C)(C)[C@@H]3CC[C@]12C,92.9%
6,Nc1ncc(-c2ccc3ncnc(Nc4ccc(F)c(Cl)c4)c3c2)cn1,103%
7,CC(=O)OC1Oc2ccccc2-c2oc(=O)c(-c3ccc(F)cc3)cc21 (stereo not given),97.3%
8,Cc1ccc(NC(=S)N2CCOCC2)cc1C,103%
9,CCN(CC)Cc1cc(Nc2c3ccc(Cl)cc3nc3c(C)cccc23)ccc1O,-19.7% (active)
10,O=C(/C=C/c1ccccc1)c1cccc2ccccc12,33.7%
11,CC1(C)CC[C@]23CC[C@]4(C)[C@H](CC[C@@H]5[C@@]6(C)CCNCC(C)(C)[C@@H]6CC[C@]54C)[C@H]2[C@H]1OC3,23.6%
12,COc1ccc(CCN2CCC(CN(C)Cc3cnn(-c4ccccc4)c3)CC2)cc1,6.41% (active)
13,Fc1ccc2[nH]cc(SSc3c[nH]c4ccc(F)cc34)c2c1,-32.3% (active)
14,O=C(N/N=C/c1ccc(Cl)cc1)c1ccccc1Nc1cccc(C(F)(F)F)c1,84.7%
15,Cn1c(COC(=O)NCCn2ccnc2)nc2c(N3CCOCC3)nc(-c3ccccc3)nc21,-37.5% (active)
16,COC(=O)[C@@H](OC)[C@@H]1Cc2cc3cc(OC4CC(OC5CC(O)C(O)C(C)O5)C(O)C(C)O4)c(C)c(O)c3c(O)c2C(=O)[C@H]1OC1CC(OC2CC(OC3CC(C)(O)C(O)C(C)O3)C(O)C(C)O2)C(O)C(C)O1 (stereo not given in full),-33.5% (active)
17,COc1ccc(NC(=O)/N=c2\oc3c(OC)cccc3cc2-c2cc3ccccc3[nH]2)cc1,142%
18,COc1cc(-c2nc(SCCC(C)C)nc(N3CCOCC3)c2C#N)cc(OC)c1OC,95.2%
19,COc1ccc2[nH]c(C(=O)N3CCN(C(=O)OCc4ccc5c(Cl)cc(Cl)c(O)c5n4)CC3)cc2c1,-45% (active)
20,CC[C@]1(O)CC2CN(CCc3c([nH]c4ccccc34)[C@@](C(=O)OC)(c3cc4c(cc3OC)N(C=O)[C@H]3[C@@](O)(C(=O)OC)[C@H](OC(C)=O)[C@]5(CC)C=CCN6CC[C@]43[C@@H]65)C2)C1 (stereo not given in full),7.11% (active)

row,SMILES,growth
1,Cn1cnc([N+](=O)[O-])c1Sc1nnc(-c2ccccc2)c(-c2ccccc2)n1,104%
2,Cc1ccc(C(=O)C2=C(O)C(=O)N(Cc3cccnc3)C2c2ccccc2F)o1 (stereo not given),99.7%
3,CCN(CC)Cc1cc(Nc2nc(NC3CCC(N(C)C)CC3)c3ccccc3n2)ccc1OC (stereo not given),69%
4,NC1(CO)COC(c2ccccc2)OC1 (stereo not given),89.2%
5,O=C(/C=C/c1cccc(Oc2ccccc2)c1)c1ccc(Nc2nc(Nc3ccc(F)cc3)nc(Nc3ccc(Cl)cc3)n2)cc1,-38.2% (active)
6,COc1ccc(Nc2ncccc2/C=C/C(=O)c2cc(OC)c(OC)c(OC)c2)cc1,-42.4% (active)
7,CC(C)c1ncc([N+](=O)[O-])n1C,118%
8,CCOC(=O)CCCC(=O)OCC,102%
9,Cn1cc(-c2nc(-c3c[nH]c4ncccc34)cs2)c2cc(Cl)ccc21,55.8%
10,O=C1C2=C(Nc3cc([N+](=O)[O-])ccc3N2)OC1c1c2ccccc2cc2ccccc12 (stereo not given),14.2%
11,COc1cc(C(=O)/C=C/c2c(C)n([O-])c3ccc(C)cc3[n+]2=O)cc(OC)c1OC,-42.6% (active)
12,O=C(c1ccccc1)c1cccc(C(Br)Br)c1,87.6%
13,COc1ccccc1S(=O)(=O)Nc1ccc2c3c(cc(-c4cnn(C)c4)nc13)C(=O)N2C,-30.1% (active)
14,Cc1cc(Cl)nc(NCc2cc(Nc3ccnc4cc(Cl)ccc34)ccc2F)n1,42.4%
15,O=C(CSc1nccc(Nc2ccc(S(=O)(=O)Nc3nccs3)cc2)n1)c1ccc(C(F)(F)F)cc1,103%
16,O=[N+]([O-])CC(O)c1ccccc1 (stereo not given),99.4%
17,CN(C)Cc1ccc(O)c(C(=O)O)c1,107%
18,Clc1ccc(I)c2ccccc12,98.1%
19,Cc1cc(NCc2cc(Nc3ccnc4cc(Cl)ccc34)ccc2F)nc(N2CCN(C)CC2)n1,-46.6% (active)
20,O=C(O)[C@@H]1[C@H]2C[C@H]3c4[nH]c5ccccc5c4CCN3C[C@@H]2CC[C@@H]1O,128%

# From PubChem BioAssay (NCI)
